DT40 TDP1 no CPT = qHTS for Inhibitors of human tyrosyl-DNA phosphodiesterase 1 (TDP1): qHTS in cells in absence of CPT; DT40 Tdp1-/- hTDP1 cells, no CPT, ATP luminescence, 48 h; Potency, µM (highest dose often 46.2 µM), actives largely listed as inhibitors; hit rate 15% among 420,000; also: nearly all actives have a fitted effect of over 55% in size
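Chicken DT40 Tdp1-/- cells stably complemented with human TDP1 were seeded at 400 cells/well with DMSO in place of 20 nM camptothecin. After compound pinning, cells grew at least 48 hr at 37 °C; viability read by CellTiter-Glo luminescence.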
HT1080NT lethal = kills 2HG-producing HT-1080-NT fibrosarcoma cells. HT-1080-NT fibrosarcoma viability, CellTiter-Glo ATP luminescence, 48 h. Potency, µM (titrated, usually from 46.1 µM), most hits filed as cytotoxic. hit rate 1.6% among 360,000. AID 686970;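 also: NT is the 2HG producing partner of a matched IDH1 knockdown line; nearly all actives have a fitted effect of over 55% in size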
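Viability by CellTiter-Glo luminescence after 48 h compound exposure at 37C of HT-1080-NT cells (750/well, RPMI, 5% FBS). % activity scaled between DMSO wells and medium-only wells, then curve-fitted and categorized by curve class.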
HepG2 viability = HepG2 cytotoxicity, counter-screen for TGF-b inhibitors | HepG2 CAGA-GFP viability, ATP luminescence, 18 h | Potency, µM (doses to about 46.1 µM), actives largely listed as cytotoxic | hit rate 0.76% among 410,000
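CellTiter-Glo luminescence gave cytotoxicity after 18 hours at 37 degrees C. The cells were HepG2 CAGA-GFP in 1% FBS DMEM, stimulated with 500 pg/mL TGF-beta after compound addition. %Activity was normalised to no-cell wells (complete cell-killing) and DMSO (no toxicity), and curves were fitted and classified.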
HT1080 IDH1KD tx = HT-1080 IDH1 knockdown cell toxicity (counter line); hit rate 2% among 360,000; Potency, µM (highest dose often 46.1 µM), actives largely listed as cytotoxic; AID 686971; HT-1080 IDH1 knockdown viability, ATP luminescence, 48 h
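After a 2 h attachment period, IDH1KD HT-1080 cells took pin-transferred compound for 48 h at 37 °C; ATP-based luminescence after 10 min room-temperature reagent incubation reported viability.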
TDP1 cell CPT = growth inhibition of DT40 Tdp1-/-;hTDP1 cells with camptothecin (screen for TDP1 inhibitors); chicken DT40 Tdp1-/-;hTDP1 cells + 20 nM CPT, ATP luminescence, 48 h; Potency, µM (highest dose often 46.2 µM), actives largely listed as inhibitors; hit rate 12% among 420,000; AID 686979; also: nearly all actives have a fitted effect of over 55% in size
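Chicken DT40 Tdp1-/- cells complemented with human TDP1, 400 cells/well, exposed to compounds plus 20 nM camptothecin for at least 48 h at 37 C; viability read as ATP content by CellTiter-Glo luminescence.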
TGFb SMAD3 inh = blocks TGF-b signaling; HepG2 CAGA-GFP TGF-b/SMAD3 reporter, GFP fluorescence, 18 h; TGF-beta stimulated, 500 pg/mL final; Potency, µM (highest dose often 46.1 µM), actives largely listed as inhibitors; hit rate 1.2% among 410,000; AID 588855; also: nearly all actives have a fitted effect of over 65% in size
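TGF-beta reporter screen: HEPG2 CAGA-GFP, 1% FBS, 500 pg/mL TGF-beta final, 18 h; per-cell GFP summed per well; curves fitted and categorized by class.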
A number is an active result; . = inactive; ? = inconclusive; / = no result shown; ! = not confirmed by another sample; [ ] = dose if it differs, or a comment. Rows were chosen to be rich in hits. Some 17% of all compounds tested hit in one or more screens of this group. Calls follow the shape of the dose curve; as a rule, active = well fitted curve in the direction sought with a large enough effect; inconclusive = small, poorly fitted or top-dose-only effect, or another doubt; inactive = no such curve, though single readings can be large; an effect the other way counts as inactive or inconclusive.

SMILES	DT40 TDP1 no CPT	HT1080NT lethal	HepG2 viability	HT1080 IDH1KD tx	TDP1 cell CPT	TGFb SMAD3 inh
CCc1ccc(-c2nc(CS(=O)CC(=O)NCCc3ccccc3)c(C)o2)cc1 (stereo unspecified)	.	.	.	.	.	.
COc1ccccc1Oc1nc2c(C)cccn2c(=O)c1/C=C(\C#N)c1nc2ccccc2[nH]1	.	/	.	/	.	.
O=C(CNC(=O)C1CCCCC1)OCC(=O)c1ccc(-c2ccccc2)cc1	.	/	.	/	.	.
Cc1cc(C)c2sc(NC(=O)C3CC3)nc2c1	?	.	.	.	.	.
COc1ccccc1N1CCN(CC(=O)c2c(C)[nH]c3ccccc23)CC1	?	.	.	.	?	.
CCOC(=O)N1CCN(C(=O)CNC(=O)c2nn(-c3ccc(OC)c(OC)c3)c(=O)c3ccccc23)CC1	?	.	.	.	.	.
COc1ccc(-c2cn3c(C)c(C(=O)Nc4ccncc4)sc3n2)cc1	5.8µM	?	.	.	3.66µM	.
COc1cccc(CN2CCc3nc(Nc4ccc5c(c4)OCCO5)ncc3C2)c1OC	8.2µM	/	.	/	21µM	.
CCOc1cc(N2CCOCC2)c(OCC)cc1NC(=O)c1cnccn1	23.1µM	.	.	.	20.6µM	.
Cc1ccc(N(CC2CO2)S(=O)(=O)c2ccccc2[N+](=O)[O-])cc1 (stereo unspecified)	?	?	.	.	.	.
Cc1ccc2nc(-c3ccc(Cl)cc3)c(Cc3ccccn3)n2c1	16µM	.	/	.	18µM	/
CC(C)OCCCn1c(SCC(=O)Nc2ccccc2C(F)(F)F)nc2nccnc2c1=O	.	.	2.5µM	.	.	.
CCc1ccc(C(C(=O)NC2CCCCC2)N(C(=O)c2csnn2)C2CC2)cc1 (stereo unspecified)	?	.	.	.	16.4µM	.
COc1ccc(NC(=O)c2sc3nc(N4CCOCC4)c4c(c3c2N)CCCC4)c(OC)c1	.	.	.	.	.	.
CCN(c1ccccc1)S(=O)(=O)c1ccc(Cl)c(NC(=O)CN(C)C2CCN(C)CC2)c1	16µM	?	.	23µM	?	.
CCC1CCCCN1CCCNC(=O)c1cn(CC)c2ccc(S(=O)(=O)N(C)C3CCCCC3)cc2c1=O (stereo unspecified)	21µM	.	.	.	?	?
CCc1c(C)sc2nc3c(C(=O)N4CCOCC4)cc(C(=O)c4cc(F)ccc4O)cn3c(=O)c12	16.4µM	.	.	?	23.1µM	?
CC(C)c1cc(C(C)C)c(S(=O)(=O)N2c3ccccc3[C@@]3(Br)C[C@H]4C(=O)N[C@@H](Cc5ccccc5)C(=O)N4[C@@H]23)c(C(C)C)c1	12µM	.	.	.	12µM	8.9µM
O=C(Nc1cccc2nsnc12)c1cccnc1Cl	.	.	.	.	.	.
COc1cc(/C=C/C(=O)Nc2nnc(CC(C)(C)C)s2)cc(OC)c1OC	20.6µM	.	.	.	?	.
CCOc1ccccc1NC(=O)C1CCCN(c2c(CC)c(C)nc3ncnn23)C1 (stereo unspecified)	21µM	.	.	.	21µM	.
CCCCCC(=O)N1C[C@@H](n2cc(-c3ccc(F)cc3)nn2)[C@H](O)C[C@@H]1c1ccc(OC)cc1	?	18µM	.	?	?	.
CSc1ccc(C(O)c2ncc(-c3ccccc3Cl)[nH]2)cc1 (stereo unspecified)	.	.	.	.	?	.
COC(=O)c1ccc(NC(=O)C(=O)NCCc2sc(-c3cccc(F)c3)nc2C)cc1	?	/	.	/	11.6µM	.
Cc1cccc(OCCC(=O)Nc2ccc(C)c(S(=O)(=O)N3CCOCC3)c2)c1	?	.	.	.	?	?
SMILES	DT40 TDP1 no CPT	HT1080NT lethal	HepG2 viability	HT1080 IDH1KD tx	TDP1 cell CPT	TGFb SMAD3 inh
Cc1cc2oc(=O)cc(-c3ccccc3)c2c(C)c1-c1ccc(C#N)cc1	16µM	.	.	.	16µM	.
Nc1c(-c2cccc([N+](=O)[O-])c2)nc2ccccn12	?	.	.	.	.	.
COC(=O)[C@]12CCCCC=C1N(Cc1ccco1)C(=O)[C@H](CC(=O)N1CCN(C(=O)c3ccco3)CC1)C2	?	.	/	.	.	/
CCC(C)(C)n1nnnc1C(c1cc2ccc(C)cc2[nH]c1=O)N(Cc1cccnc1)Cc1ccco1 (stereo unspecified)	?	.	.	.	?	?
COc1ccccc1CNS(=O)(=O)CCNC1CC1	.	.	.	.	.	.
COc1cccc(-c2cc(N(C)Cc3ccco3)ncn2)c1	.	/	/	/	.	/
NCc1csc(Nc2cc(Oc3ccccc3)ncn2)n1	?	.	.	.	?	.
COc1ccc(C(=O)NCCc2sc(-c3ccc(Cl)cc3)nc2C)c(OC)c1	?	/	.	/	16µM	?
O=C(Cn1ncc2c3ccccc3n(Cc3cccc(Cl)c3)c2c1=O)N1CCCCC1	11.6µM	/	.	/	20.6µM	.
CC(=O)NNS(=O)(=O)c1ccc(-c2cc(C(F)(F)F)n(C)n2)s1	.	.	.	.	.	.
COc1ccc(NC(=O)/C=C/c2cc(OC)c(OC)c(OC)c2)cn1	.	.	.	.	.	.
CN1CCN(c2nc(-c3ccc(Cl)cc3)nc3ccccc23)CC1	16.4µM	.	.	.	?	.
CCOc1ccccc1C(=O)NC(C(=O)Nc1ccccc1N1CCOCC1)C(C)C (stereo unspecified)	?	.[9.24 µM]	.	.	?	.
Cc1ccc(S(=O)(=O)n2cc(CO)c3ccccc32)cc1	?	.	.	.	?	?
COc1cc(/C=N/NC(=O)c2cccc3ccccc23)cc(OC)c1OC	?	.	.	.	.	.
CC[C@@H](C)[C@H](CN[C@H](CNC)C(C)C)NC[C@@H](C)c1ccc(CC(C)C)cc1	1.5µM	?	.	?	1.5µM	?
CC(=O)O[C@]1(C(C)=O)CC[C@H]2[C@@H]3C=CC4=CC(=O)C=C[C@]4(C)[C@H]3CC[C@@]21C	14.6µM	.	.	.	?	.
CCN(CC)S(=O)(=O)c1ccc2[nH]c(=O)cc(C(=O)Nc3ccc(C)c(S(=O)(=O)N(CC)CC)c3)c2c1	23µM	.	.	?	?	.
